Molecular target: T1, ELF5 (Homo sapiens, UniProt Q9UKW6-2 1-255)
T1 sequence: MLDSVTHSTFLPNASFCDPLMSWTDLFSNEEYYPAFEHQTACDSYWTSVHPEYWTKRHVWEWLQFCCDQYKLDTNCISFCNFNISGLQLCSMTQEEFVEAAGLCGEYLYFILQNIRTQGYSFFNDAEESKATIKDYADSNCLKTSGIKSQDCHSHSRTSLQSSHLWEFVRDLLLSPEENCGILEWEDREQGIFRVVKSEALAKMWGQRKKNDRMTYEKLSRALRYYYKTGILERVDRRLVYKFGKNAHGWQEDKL
Assay: DAPPL (digital affinity profiling via proximity ligation, sequencing); 10 mM Tris-HCl pH 7.5, 50 mM NaCl, 1 mM DTT, 4% glycerol, room temperature, 30 min; GST-TFs on glutathione beads, 16-mer random dsDNA library, 0.1% formaldehyde crosslink after washing; high values mean tight binding
Settings: protein: recombinant; tags: N-terminal GST; dsDNA, one strand shown
In short: (§1)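 Yeast served to express human transcription factors as GST fusions, which were then captured on glutathione beads and labelled with DNA barcodes. Pooled with a tag-only sample, they were incubated with 200 nmole of a 16-mer random double-stranded DNA library for 30 min at room temperature in Tris/NaCl/DTT/glycerol buffer, washed, crosslinked with 0.1% formaldehyde, ligated by proximity, amplified by PCR and sequenced. Dividing each hexamer's read frequency for a factor by its frequency for the tag-only sample gives the binding signal.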

Sequence	binding signal
ACCTTT	1.45 fold enrichment (6-mer frequency, TF over GST control)
ATAAAA	1.11 fold enrichment (6-mer frequency, TF over GST control)
CTTATA	1.48 fold enrichment (6-mer frequency, TF over GST control)
TTCATG	1.28 fold enrichment (6-mer frequency, TF over GST control)
AAACCC	1.31 fold enrichment (6-mer frequency, TF over GST control)
AAATAT	1.41 fold enrichment (6-mer frequency, TF over GST control)
CCTGGA	1.74 fold enrichment (6-mer frequency, TF over GST control)
ATCTTC	1.82 fold enrichment (6-mer frequency, TF over GST control)
CTGAAC	1.41 fold enrichment (6-mer frequency, TF over GST control)
TTTGAT	1.26 fold enrichment (6-mer frequency, TF over GST control)
CCTAGC	1.06 fold enrichment (6-mer frequency, TF over GST control)
TCCATT	1.2 fold enrichment (6-mer frequency, TF over GST control)
CCTTGG	1.26 fold enrichment (6-mer frequency, TF over GST control)
TTTTAA	1.17 fold enrichment (6-mer frequency, TF over GST control)
AATTGT	1.35 fold enrichment (6-mer frequency, TF over GST control)
TCTGGC	1.08 fold enrichment (6-mer frequency, TF over GST control)
ATGGCC	1.32 fold enrichment (6-mer frequency, TF over GST control)
GCGACT	1.3 fold enrichment (6-mer frequency, TF over GST control)
ATATCT	1.18 fold enrichment (6-mer frequency, TF over GST control)
TCCCCC	1.7 fold enrichment (6-mer frequency, TF over GST control)

Sequence	binding signal
TCATTC	1.12 fold enrichment (6-mer frequency, TF over GST control)
TACCCT	1.26 fold enrichment (6-mer frequency, TF over GST control)
TAAGAA	1.03 fold enrichment (6-mer frequency, TF over GST control)
GATATA	1.13 fold enrichment (6-mer frequency, TF over GST control)
TGTTAT	1.36 fold enrichment (6-mer frequency, TF over GST control)
CCTACG	1.43 fold enrichment (6-mer frequency, TF over GST control)
ACTACG	1.33 fold enrichment (6-mer frequency, TF over GST control)
TCCAAG	1.07 fold enrichment (6-mer frequency, TF over GST control)
AACTGC	1.36 fold enrichment (6-mer frequency, TF over GST control)
ATTACA	1.08 fold enrichment (6-mer frequency, TF over GST control)
TAATTC	1.41 fold enrichment (6-mer frequency, TF over GST control)
TGCTCC	1.37 fold enrichment (6-mer frequency, TF over GST control)
AAATTG	1.22 fold enrichment (6-mer frequency, TF over GST control)
TATCCT	2.65 fold enrichment (6-mer frequency, TF over GST control)
CCGAAC	1.21 fold enrichment (6-mer frequency, TF over GST control)
CATACT	1.27 fold enrichment (6-mer frequency, TF over GST control)
TTTCCG	5.34 fold enrichment (6-mer frequency, TF over GST control)
CCCATA	1.25 fold enrichment (6-mer frequency, TF over GST control)
AGCTAC	1.18 fold enrichment (6-mer frequency, TF over GST control)
ATCCCT	1.37 fold enrichment (6-mer frequency, TF over GST control)

Molecular target: T2, ETV3 (Homo sapiens, UniProt P41162-2 1-143)
T2 sequence: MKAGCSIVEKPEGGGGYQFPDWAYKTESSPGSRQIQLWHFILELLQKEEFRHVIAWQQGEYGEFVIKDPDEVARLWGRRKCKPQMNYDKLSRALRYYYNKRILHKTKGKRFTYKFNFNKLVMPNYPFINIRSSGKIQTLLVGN
Assay: as above
Settings: protein: recombinant; tags: N-terminal GST; dsDNA, one strand shown
In short: as §1

Sequence	binding signal
ACCTTT	1.42 fold enrichment (6-mer frequency, TF over GST control)
ATAAAA	1.15 fold enrichment (6-mer frequency, TF over GST control)
CTTATA	1.28 fold enrichment (6-mer frequency, TF over GST control)
TTCATG	1.4 fold enrichment (6-mer frequency, TF over GST control)
AAACCC	1.29 fold enrichment (6-mer frequency, TF over GST control)
AAATAT	1.29 fold enrichment (6-mer frequency, TF over GST control)
CCTGGA	1.37 fold enrichment (6-mer frequency, TF over GST control)
ATCTTC	1.49 fold enrichment (6-mer frequency, TF over GST control)
CTGAAC	1.47 fold enrichment (6-mer frequency, TF over GST control)
TTTGAT	1.32 fold enrichment (6-mer frequency, TF over GST control)
CCTAGC	1.16 fold enrichment (6-mer frequency, TF over GST control)
TCCATT	1.37 fold enrichment (6-mer frequency, TF over GST control)
CCTTGG	1.12 fold enrichment (6-mer frequency, TF over GST control)
TTTTAA	1.23 fold enrichment (6-mer frequency, TF over GST control)
AATTGT	1.31 fold enrichment (6-mer frequency, TF over GST control)
TCTGGC	1.06 fold enrichment (6-mer frequency, TF over GST control)
ATGGCC	1.39 fold enrichment (6-mer frequency, TF over GST control)
GCGACT	1.14 fold enrichment (6-mer frequency, TF over GST control)
ATATCT	1.19 fold enrichment (6-mer frequency, TF over GST control)
TCCCCC	1.51 fold enrichment (6-mer frequency, TF over GST control)
